# The panel holds about 83,000 compounds, 20% with a hit somewhere; the sample as a whole holds those more often.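 Testing used 96-well plates and a 48-hour single-concentration exposure. Example: -40 means 40% of the starting cells died.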 A number with no mark means an inactive call. Activity calls are given as the source filed them.
# Test system: SR leukemia
# Assay: NCI-60 one-dose screen, 48 h (100 = growth as untreated, 0 = no growth, -100 = all killed)
# Details: 10 µM unless noted
# Method: Growth inhibition of the SR human tumor cell line is measured as a screen for anti-cancer activity. Cells are grown in 96 well plates and exposed to the test compound for 48 hours. Compounds are tested at a single concentration, which is 10^-5 M for most compounds. The reported endpoint is percent growth (GI% or GIPRCNT), where numbers from 0 - 100% represent growth inhibition, and numbers from -100% - 0 represent cell death. For example, a value of 40 represents 60% growth inhibition. A value of 0 means no net growth occurred over the course of the experiment. A value of -40 indicates 40% of cells at the beginning of the experiment died by the end of the experiment. A value of -100 means all cells are dead at the end of the experiment.
# NCI-60 Human Tumor Cell Lines Screen was performed using the standard one-dose NCI protocol, which is described in more detail at https://dtp.cancer.gov/discovery_development/nci-60/default.htm.
# Compounds with GIPRCNT values below 10 were considered active. Activity score was based on GIPRCNT using the following formula: […]
# Score is 0 for GIPRCNT values of 100 or above, 50 for GIPRCNT values of 0, and 100 for GIPRCNT values of -100.
row,SMILES,growth
1,COc1ccc(-n2nc(C(=O)NCC(=O)Nc3nc4cc(OC)ccc4s3)c3ccccc3c2=O)cc1,86.8%
2,Cc1ccc(/C=C/C(=N/N=C(N)N)c2ccccc2)cc1,-9.62% (active)
3,COc1ccc2c(c1)CCCC21C(=O)Nc2ccccc21 (stereo not given),80.5%
4,CN(C)c1ccc(/C=N/Nc2nnc3n2N=C(c2ccc(Cl)cc2)CS3)cc1,94.1%
5,CCCNC(=S)N/N=C(\C)c1ccccn1,10%
6,C=C(C)C1CCC2(C(=O)O)CCC3(C)C(CCC4C5(C)CCC(O)C(C)(C)C5CCC43C)C12 (stereo not given),9.38% (active)
7,COc1ccc2c(c1)N(CCO)C1=C(C(=O)OC1)C2c1cccc(Br)c1 (stereo not given),17.8%
8,COc1ccc(/C=C2\N=C(c3cccnc3)N(c3ccccc3)NC2=O)cc1,92.7%
9,C#CC[C@@H]1C[C@]2(C)[C@H]3CC[C@@H]4[C@H]5C(C(=C)C)CC[C@]5(C(=O)NCCCCCCCCN)CC[C@@]4(C)[C@]3(C)CC[C@H]2C(C)(C)[C@H]1OC(C)=O (stereo not given in full),-16% (active)
10,C[C@]12CCc3nc(Nc4ccc(O)cc4)sc3C1=CC[C@@H]1[C@@H]2CC[C@]2(C)/C(=N/NC(N)=S)CC[C@@H]12,-5.27% (active)
11,COc1ccc2[nH]c(O)c(/C=c3/ccc4c(c3)N=C(c3ccc(C(F)(F)F)cc3)N=4)c2c1,62.6%
12,CCN(CC)c1ccc2nc3c4ccccc4c(=O)cc-3n(-c3ccccc3)c2c1,-5.63% (active)
13,C#CC[C@@H]1C[C@]2(C)[C@H]3CC=C4[C@H]5CC(C)(C)CC[C@]5(C(=O)NCCCCN)CC[C@@]4(C)[C@]3(C)CC[C@H]2C(C)(C)[C@H]1OC(C)=O,0.939% (active)
14,O=C(Cc1ccc(Nc2ccnc(C(F)(F)F)c2)cc1)N/N=C/c1ccccc1O,98.2%
15,CC1=NOCC(=O)N1,97.5%
16,Nc1c(C(=O)Nc2cccc(Cl)c2)sc2ncc(Br)cc12,71.7%
17,O=C(O)c1cn(-c2ccccc2)nc1-c1ccc(O)cc1,93.3%
18,Cc1ccc(NC(=O)c2nc(S(C)(=O)=O)oc2-c2ccc(F)cc2)cc1Nc1ccc2ncn(C)c(=O)c2c1,-12.5% (active)
19,C=CC[C@]1(O)CC[C@H]2[C@@H]3CCc4cc(O)ccc4[C@H]3CC[C@@]21C,38.4%
20,CN1CCN(Cc2ccc(NC(=O)c3ccc(C#N)c(C#Cc4cnc(N)c5ncccc45)c3)cc2C(F)(F)F)CC1,9.25% (active)

row,SMILES,growth
1,O=C(Nc1ccc(Br)cc1)Nc1ccccc1Cl,84.9%
2,C/C(=N\OC(=O)Nc1cccc(Cl)c1)c1ccccc1,74%
3,CC(=O)c1cc(C(=O)c2ccc3c(c2)Sc2ccccc2N3)c2c(C)cccn12,12.8%
4,CCOC(=O)c1c(NC(=O)c2ccccc2)sc2c(O)c(CN(CC)CC)ccc12,9.72% (active)
5,CN1CCN(Cc2ccc(NC(=O)c3cncc(C#Cc4ncc5ccccn45)c3)cc2C(F)(F)F)CC1,15.6%
6,Nc1nc2c(c3ncccc13)C(c1ccccc1)Cc1ncccc1-2 (stereo not given),40.7%
7,CCCCN(CCCC)CCC(O)c1cc2ccc(C(F)(F)F)cc2c2cc(C(F)(F)F)ccc12 (stereo not given),-36.8% (active)
8,COc1ccc(C(=O)/C=C/c2cn(-c3ccccc3)nc2-c2cccc(Nc3ccnc4cc(Cl)ccc34)c2)cc1,8.4% (active)
9,COc1cc(C2=NOC(c3cc(OC)c(OC)c(OC)c3)C2)ccc1OCCCCOc1cc2c(cc1OC)C(=O)N1CCC[C@H]1C=N2 (stereo not given in full),-24.8% (active)
10,COC(=O)c1cc(Cl)cc([N+](=O)[O-])c1O,63.5%
11,C#CC[C@@H]1C[C@]2(C)[C@H]3CC[C@@H]4[C@H]5C(C(=C)C)CC[C@]5(C(=O)NCCN(CCN)CCN)CC[C@@]4(C)[C@]3(C)CC[C@H]2C(C)(C)[C@H]1OC(C)=O (stereo not given in full),-0.547% (active)
12,O=C(c1ccc(C(F)(F)F)c(Cl)c1)N(Cc1ccc(Cl)cc1)c1ccc(-c2cc(C(F)(F)F)[nH]n2)c(O)c1,20%
13,COc1cc(CN2CCO[C@H](COc3cccc(F)c3)C2)ccc1Cl,50.8%
14,CNCCCNc1ccnc2cc(Cl)ccc12,3.67% (active)
15,COc1cccc2nc(Nc3cccc(NC(=O)c4cc(N5CCOCC5)cc(C(F)(F)F)c4)c3)ccc12,74.4%
16,Cc1ccc(C2CC(c3cccs3)=NN2c2ccc(S(N)(=O)=O)cc2)s1 (stereo not given),82.2%
17,CNCc1ccccc1CN(CC(=O)Nc1ccc2c(c1)CC1(C2)C(=O)Nc2ncccc21)C(=O)C(C)(C)C (stereo not given),110%
18,CCN(CC)Cc1cc(Nc2ccnc3cc(Cl)ccc23)cc(-c2ccc(Cl)cc2)c1O,-22.7% (active)
19,CCOC(=O)c1ccc(NCCC(=O)O)cc1,103%
20,CN1CCN(Cc2ccc(NC(=O)c3cncc(C#Cc4cnc5cccnn45)c3)cc2C(F)(F)F)CC1,5.44% (active)

# Source: PubChem BioAssay (NCI)
